Structures are written as SMILES. This is part of a sample that, as a whole, favours compounds with a hit. Of some 83,000 tested, about 20% had one in any assay.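 Step 1: grow cells in 96-well plates. Step 2: add test compound at a single concentration. Step 3: incubate 48 h. Step 4: record percent growth.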 Unmarked numbers belong to inactive results. Activity calls are given as the source filed them. How the source made its calls: active means growth percent below 10; inactive means the rest.

Assay in all cases: NCI-60 one-dose screen, 48 h (100 = growth as untreated, 0 = no growth, -100 = all killed)
One experiment has as its system HCT-15 colon. The conditions noted are these: 10 µM unless noted.
In the next experiment the test system is HT29 colon. The conditions noted are these: 10 µM unless noted.
Another experiment deals with SNB-75 CNS. The conditions noted are these: 10 µM unless noted.
The next experiment has as its system SNB-19 CNS. Particulars: 10 µM unless noted.
The test system of the next experiment is PC-3 prostate. Particulars: 10 µM unless noted.
For another experiment, the system named is SK-MEL-5 melanoma. The conditions noted are these: 10 µM unless noted.
The subject of another experiment is UACC-62 melanoma. Particulars: 10 µM unless noted.
The subject of a further experiment is LOX IMVI melanoma. Particulars: 10 µM.
The subject of another experiment is SK-MEL-28 melanoma. The conditions noted are these: 10 µM unless noted.
A further experiment has as its system SK-MEL-2 melanoma. The conditions noted are these: 10 µM unless noted.
A further experiment relates to EKVX NSCLC. The conditions noted are these: 10 µM unless noted.
The next experiment has as its system SN12C renal. The conditions noted are these: 10 µM unless noted.
Another experiment relates to UO-31 renal. Particulars: 10 µM unless noted.
The subject of a further experiment is TK-10 renal. The conditions noted are these: 10 µM unless noted.
For the next experiment, the system named is ACHN renal. Particulars: 10 µM unless noted.
The next experiment relates to CCRF-CEM leukemia. The conditions noted are these: 10 µM unless noted.
For a further experiment, the system named is MOLT-4 leukemia. Particulars: 10 µM unless noted.
The test system of a further experiment is CAKI-1 renal. The conditions noted are these: 10 µM unless noted.
In the next experiment the test system is A498 renal. Particulars: 10 µM unless noted.
Another experiment deals with U251 CNS. The conditions noted are these: 10 µM unless noted.

Consider `COc1ccc(NC(=O)[C@@H](N)Cc2ccccc2)cc1C(=O)Nc1cccc(C2CC(=O)c3c(cc(OC)c(OC)c3OC)O2)c1` (stereo not given in full), for which the growth in the experiment with HCT-15 colon was 37.7%; in the experiment with HT29 colon it was 73.4%; in the experiment with SNB-75 CNS it was 108%; with SNB-19 CNS, 79%; in the experiment on PC-3 prostate it was 38.8%; with SK-MEL-5 melanoma, 46.5%. Besides, the growth was 49.7% with UACC-62 melanoma; 25.1% in the experiment with LOX IMVI melanoma; 73.2% in the experiment with SK-MEL-28 melanoma; 77.9% with SK-MEL-2 melanoma; 72.9% with EKVX NSCLC; 56.4% in the experiment with SN12C renal. Also, the growth was 33.8% in the experiment on UO-31 renal; 94.8% in the experiment on TK-10 renal; 54.2% with ACHN renal; 15% with CCRF-CEM leukemia; 19.5% in the experiment with MOLT-4 leukemia.
`OCC1(CCCc2ccccc2)CCCN(c2nccc3ccccc23)C1` (stereo not given): the growth with HCT-15 colon is 27.7%; in the experiment with HT29 colon, 21.3%; with SNB-75 CNS, 40.5%; with SNB-19 CNS, 44.2%; with PC-3 prostate it was 52.2%; with SK-MEL-5 melanoma it was -60% (active). Moreover, the growth in the experiment with UACC-62 melanoma was 38.7%; in the experiment on LOX IMVI melanoma it was 35.8%; in the experiment on SK-MEL-28 melanoma, 32.4%; with SK-MEL-2 melanoma, 30.7%; in the experiment on EKVX NSCLC it was 23.4%; in the experiment with SN12C renal, 44.4%. Moreover, the growth is 26.9% with UO-31 renal; 50.1% in the experiment on TK-10 renal; 51.8% in the experiment on ACHN renal; 38.6% with CAKI-1 renal; 63.3% with A498 renal; 49.2% in the experiment with CCRF-CEM leukemia. For the same compound, the growth with MOLT-4 leukemia was 32.3%.
Regarding `COc1ccc(C(=O)/C=C/c2cccc(Cl)c2Cl)cc1S(N)(=O)=O`, the growth in the experiment with HCT-15 colon was -69.4% (active); in the experiment with HT29 colon, -6.28% (active); in the experiment on SNB-75 CNS, 15.2%; in the experiment with SNB-19 CNS, 6.23% (active); with PC-3 prostate it was 5% (active); in the experiment with UACC-62 melanoma, 33%. The growth with LOX IMVI melanoma is -78.9% (active); in the experiment with SK-MEL-28 melanoma, -19.1% (active); in the experiment on SK-MEL-2 melanoma, 74.4%; in the experiment on EKVX NSCLC, 0.538% (active); with UO-31 renal it was -81.3% (active); with TK-10 renal, 20.3%. The growth is -82.4% (active) in the experiment with ACHN renal, -5.88% (active) with CAKI-1 renal, 94.9% in the experiment on A498 renal and 0.527% (active) in the experiment on CCRF-CEM leukemia.
For `COc1ccc(N2N=C(c3ccc4c(c3)OCO4)CC2c2cccc(NC(=O)CCNS(=O)(=O)c3ccc(Cl)cc3)c2)cc1` (stereo not given), the growth is 33% in the experiment on HCT-15 colon; 17.1% with HT29 colon; 49.4% in the experiment with SNB-75 CNS; 29.5% in the experiment with U251 CNS; 16.5% in the experiment with PC-3 prostate; 24.2% in the experiment with SK-MEL-5 melanoma. The growth was 39.5% in the experiment with UACC-62 melanoma; 23.3% in the experiment with LOX IMVI melanoma; 28.2% in the experiment on SK-MEL-28 melanoma; 44.5% in the experiment on SK-MEL-2 melanoma; 13.1% in the experiment with EKVX NSCLC; 35.3% with UO-31 renal. The growth was 51.9% in the experiment on TK-10 renal; 24.9% in the experiment with ACHN renal; 30.4% in the experiment with CAKI-1 renal; -4.53% (active) with A498 renal; 18.7% in the experiment with CCRF-CEM leukemia; 10.3% with MOLT-4 leukemia.
`COc1cc2c(c(OC)c1OC)C(=O)CC(c1cccc(NC(=O)c3cc(NC(=O)[C@H](CO)NC(=O)OC(C)(C)C)ccc3Cl)c1)O2` (stereo not given in full): the growth with HCT-15 colon is 35.4%; in the experiment on HT29 colon, 15.7%; with SNB-75 CNS, 54.8%; in the experiment on SNB-19 CNS it was 45%; in the experiment on PC-3 prostate, 28.1%; in the experiment with SK-MEL-5 melanoma, 14.3%. Further, the growth is 40.2% with UACC-62 melanoma; 21% with SK-MEL-28 melanoma; 11.7% in the experiment on SK-MEL-2 melanoma; 62.2% with EKVX NSCLC; 27.1% in the experiment with SN12C renal; 48.8% in the experiment with UO-31 renal. Further, the growth in the experiment on ACHN renal is 46.1%; in the experiment with CAKI-1 renal, 31.2%; in the experiment on A498 renal, 91.5%; in the experiment with CCRF-CEM leukemia it was 21.8%; in the experiment with MOLT-4 leukemia, 12.5%.
On to `CN(C)CCn1c2ccccc2c2nc3cc(C(F)(F)F)ccc3nc21`, for which the growth with HCT-15 colon was 19.4%; in the experiment on HT29 colon, 27.6%; with SNB-75 CNS, 44.5%; with SNB-19 CNS, 36.4%; in the experiment on U251 CNS it was 38.1%; in the experiment on SK-MEL-5 melanoma, 28.3%. The growth in the experiment on UACC-62 melanoma was 44.8%; in the experiment on SK-MEL-28 melanoma it was 44.4%; with SK-MEL-2 melanoma, 56.4%; with EKVX NSCLC, 64.3%; in the experiment with SN12C renal it was 21.7%; in the experiment on UO-31 renal, 11.9%. The growth in the experiment with TK-10 renal is 108%; with ACHN renal, 13.5%; in the experiment with CAKI-1 renal, 11%; in the experiment on A498 renal, 75.8%; in the experiment with MOLT-4 leukemia, 23.8%.
Take `Cn1cc(-c2nnc(N)nc2-c2c[nH]c3ccc(F)cc23)c2cccnc21`: the growth is 28.5% in the experiment on HCT-15 colon; 16.8% in the experiment on HT29 colon; 24.4% in the experiment on SNB-75 CNS; 52.2% in the experiment with SNB-19 CNS; 63.7% in the experiment with PC-3 prostate; 20.9% in the experiment with SK-MEL-5 melanoma. Further, the growth is 36.9% in the experiment on UACC-62 melanoma; 63.2% in the experiment with SK-MEL-28 melanoma; 15.7% in the experiment with SK-MEL-2 melanoma; 62.4% in the experiment on EKVX NSCLC; 45.9% in the experiment on SN12C renal; 48.4% in the experiment on UO-31 renal. Further, the growth in the experiment with TK-10 renal is 82.4%; in the experiment with ACHN renal, 54.6%; in the experiment on CAKI-1 renal, 45.7%; in the experiment on A498 renal, 86.2%; with CCRF-CEM leukemia it was 47.9%; in the experiment on MOLT-4 leukemia it was 28.9%.
Consider `N#Cc1c(-c2cccc(Cl)c2Cl)cc(-c2c[nH]c3ccccc23)[nH]c1=O`, for which the growth with HCT-15 colon was 49.7%; in the experiment with HT29 colon, 110%; in the experiment on SNB-75 CNS, 79.6%; with SNB-19 CNS, 77.2%; in the experiment with PC-3 prostate, 26.5%; in the experiment on SK-MEL-5 melanoma, 51.6%. The growth in the experiment on UACC-62 melanoma was 47.7%; in the experiment with SK-MEL-28 melanoma it was 83.5%; in the experiment with SK-MEL-2 melanoma, 87.7%; with EKVX NSCLC it was 53%; in the experiment on SN12C renal it was 53.6%; in the experiment with UO-31 renal, 43.1%. Besides, the growth in the experiment with TK-10 renal is 108%; with ACHN renal it was 59%; in the experiment on CAKI-1 renal, 53%; with A498 renal it was 128%; with CCRF-CEM leukemia it was 33.1%; with MOLT-4 leukemia it was 41%.

For the origin of these results see PubChem BioAssay (NCI).
